From PubChem BioAssay
DAGLB inhibitor: blocks human DAGLB lipase activity | Q8NCG7 | hit rate 0.059% among 340,000 | AID 504411 | inhibition, % at 5.17 µM | HEK293T DAGLB membrane lysate, EnzChek fluorogenic substrate; in the data active = inhibition above about 34%;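 also: 0% = enzyme with vehicle and 100% = wells lacking enzyme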
Target sequence (Q8NCG7 whole entry, looked up): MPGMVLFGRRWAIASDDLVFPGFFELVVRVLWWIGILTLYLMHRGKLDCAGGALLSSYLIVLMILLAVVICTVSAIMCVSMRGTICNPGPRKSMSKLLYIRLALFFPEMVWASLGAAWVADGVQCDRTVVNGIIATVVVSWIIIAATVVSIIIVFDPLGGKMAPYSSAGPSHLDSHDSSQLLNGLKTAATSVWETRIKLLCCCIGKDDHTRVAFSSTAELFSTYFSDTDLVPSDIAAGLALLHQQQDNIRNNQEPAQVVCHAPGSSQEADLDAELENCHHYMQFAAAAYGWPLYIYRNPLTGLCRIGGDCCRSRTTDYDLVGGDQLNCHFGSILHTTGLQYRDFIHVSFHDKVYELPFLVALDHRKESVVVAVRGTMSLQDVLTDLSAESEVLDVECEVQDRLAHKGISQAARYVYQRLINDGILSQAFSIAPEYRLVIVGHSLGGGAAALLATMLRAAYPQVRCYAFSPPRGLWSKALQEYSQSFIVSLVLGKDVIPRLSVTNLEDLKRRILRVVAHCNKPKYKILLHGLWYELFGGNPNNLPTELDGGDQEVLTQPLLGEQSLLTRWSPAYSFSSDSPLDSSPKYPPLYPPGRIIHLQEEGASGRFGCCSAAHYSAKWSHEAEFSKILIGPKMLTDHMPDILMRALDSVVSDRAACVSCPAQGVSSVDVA
ARNT-TACC3 inh: ARNT/TACC3 interaction disruption | Q9Y6A5 | AlphaScreen His-ARNT PAS-B/GST-TACC3 binding, luminescence; TACC3 fragment carries E629A point mutation | inhibition, % at 9.99 µM | hit rate 0.66% among 390,000 | AID 623870;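 active = mean inhibition of replicates at least 50% and at least half of replicates each reaching 50%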;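 also: 0% = complete ARNT plus TACC3 wells and 100% = ARNT alone without TACC3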
Neddylation inh: cullin neddylation inhibition; P61081+Q13564; TR-FRET cullin neddylation, biochemical; inhibition, % at 25 µM; hit rate 0.58% among 360,000; AID 651699; in the data active = inhibition above about 36%
HGIII-sPLA2 inh: Inhibits HGIII-sPLA2 liposome hydrolysis, primary screen; AID 743126; inhibition, % at 12.2 µM; hit rate 0.56% among 370,000; QFRET BODIPY PC-A2 liposome hydrolysis, fluorescence;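 active = inhibition above mean plus 3 SD of compounds lying within the high and low control bounds, cut at about 19% in these data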;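 also: 0% = median of test compound wells and 100% = no enzyme DMSO wells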
NadD inh: NadD (S. aureus) enzyme inhibition; purified NadD enzyme, colorimetric absorbance read-out; inhibition, % at 20 µM; hit rate 0.78% among 360,000; AID 602399; in the data active = inhibition above about 26%
NadD inh conf: NadD (S. aureus) inhibition, single concentration confirmation | inhibition, % at 20 µM | purified S. aureus NadD, colorimetric enzyme assay | shares compounds with NadD inh | hit rate 13% among 2,000; in the data active = inhibition mostly above about 42%, no sharp cut-off; inactive = mostly below about 42%
An asterisk follows results filed as active. Sampled rows, rich in hits. Any-hit rate of the full collection: about 2%.

Screening C[C@H](CO)N1C[C@H](C)[C@H](CN(C)C(=O)Nc2ccc3c(c2)OCO3)OCCCC[C@H](C)Oc2ccc(NS(=O)(=O)c3cn(C)cn3)cc2C1=O returned ARNT-TACC3 inh 3.
For C[C@@H]1CN([C@@H](C)CO)C(=O)c2cc(NS(=O)(=O)c3ccc(Cl)cc3)ccc2O[C@@H](C)CCCCO[C@H]1CN(C)S(=O)(=O)c1cn(C)cn1 the results were ARNT-TACC3 inh -24.
For Cc1ccc(C)c(NC(=O)c2ncn[nH]2)c1 the results were DAGLB inhibitor 1, ARNT-TACC3 inh -1, Neddylation inh -3, HGIII-sPLA2 inh -4 and NadD inh 14.
`COc1ccc(C(=O)Nn2c(SCc3cccc([N+](=O)[O-])c3)nc3ccccc3c2=O)cc1` gave DAGLB inhibitor 2, ARNT-TACC3 inh -13, Neddylation inh 5, HGIII-sPLA2 inh -13, NadD inh 28* and NadD inh conf 40.
For Oc1c(Br)cc(Br)cc1C=Nc1ccc2[nH]ncc2c1 the results were DAGLB inhibitor 9, ARNT-TACC3 inh 25, Neddylation inh 15, HGIII-sPLA2 inh -5, NadD inh 30* and NadD inh conf 10.
Screening CCCN(CCC)S(=O)(=O)c1ccc(C(=O)Nc2nnc(-c3cc(OC)cc(OC)c3)o2)cc1 returned DAGLB inhibitor -1, ARNT-TACC3 inh 10, Neddylation inh 12, NadD inh 58* and NadD inh conf 6.
Screening Cc1ccc(C(C)C)c(OCc2ccc(C(=O)N/N=C/c3ccc(C(=O)O)cc3)cc2)c1 returned DAGLB inhibitor -3, ARNT-TACC3 inh -5, Neddylation inh -3, HGIII-sPLA2 inh 1, NadD inh 30* and NadD inh conf 3.
For COc1ccc(NC(=O)N(C)C[C@H]2Oc3ccc(NS(=O)(=O)c4ccc(OC)cc4)cc3C(=O)N([C@@H](C)CO)C[C@@H]2C)cc1 the results were ARNT-TACC3 inh 3.
`CCCC#Cc1cnc2c(c1)C(=O)N([C@@H](C)CO)C[C@H](C)[C@H](CN(C)Cc1ccncc1)O2` gave ARNT-TACC3 inh 10.
Screening CN(C)C(=O)C[C@@H]1CC[C@@H]2[C@H](COc3ccc(NC(=O)c4ccc(F)c(F)c4)cc3C(=O)N2C)O1 returned ARNT-TACC3 inh 1.
For CCc1cccc2c1NC(=O)C21N2CCCC2C(C(=O)c2ccc3ccccc3c2)C12C(=O)Nc1ccccc12 (configuration not stated) the results were DAGLB inhibitor 2, ARNT-TACC3 inh -1, Neddylation inh 2, HGIII-sPLA2 inh 12, NadD inh 39* and NadD inh conf 52*.
CCOc1ccc(CCN2C(=S)N([C@@H](Cc3ccccc3)CN3CCCC3CN3C(=S)NC[C@@H]3Cc3ccccc3)C[C@@H]2Cc2ccc(O)cc2)cc1 (some centres not stated) was read as Neddylation inh -23, HGIII-sPLA2 inh -4, NadD inh 50* and NadD inh conf 8.
Screening N#C/C(=C/c1cn(-c2ccccc2)nc1-c1cccc(OCc2ccccc2)c1)C(=O)NCCCn1ccnc1 returned DAGLB inhibitor -1, ARNT-TACC3 inh 3, Neddylation inh 23, HGIII-sPLA2 inh -19, NadD inh 41* and NadD inh conf -2.
Screening COc1cccc(C2C3=C(N=c4s/c(=C\c5cccc(O)c5)c(=O)n42)c2ccccc2CC3)c1OC (configuration not stated) returned DAGLB inhibitor -5, ARNT-TACC3 inh 3, Neddylation inh 4, HGIII-sPLA2 inh -30, NadD inh 40* and NadD inh conf 11.
For OCCCn1c(C2CCCN2c2nc(-c3ccc(Cl)cc3)cs2)nc2cc(Cl)c(N3CCCCC3)cc21 (configuration not stated) the results were DAGLB inhibitor 0, ARNT-TACC3 inh 2, Neddylation inh -11, HGIII-sPLA2 inh 4, NadD inh 33* and NadD inh conf 10.
Cc1[nH]c2ccc(C(=O)NCCCN3CCCCCC3)cc2c1C was read as DAGLB inhibitor 1, ARNT-TACC3 inh 1, Neddylation inh 17, HGIII-sPLA2 inh -14, NadD inh 29* and NadD inh conf 7.
O=C(Nc1ccc(Nc2ccccc2)cc1)c1ccc(Cl)cc1 was read as DAGLB inhibitor -2, ARNT-TACC3 inh -1, Neddylation inh 11, HGIII-sPLA2 inh 1 and NadD inh -2.
COc1ccc(CCn2c(=N)c(S(=O)(=O)c3ccc(Cl)cc3)cc3c(=O)n4ccccc4nc32)cc1 was read as DAGLB inhibitor -4, ARNT-TACC3 inh 1, Neddylation inh 21, HGIII-sPLA2 inh 6, NadD inh 30* and NadD inh conf 22.
CCC(=O)N(C)C[C@H]1Oc2cc(-c3cccc(OC)c3)ccc2S(=O)(=O)N([C@@H](C)CO)C[C@H]1C was read as ARNT-TACC3 inh -9.
`Cc1ccc(CNC(=O)c2ccc(N3CCC4(CC3)CC(c3cccc(Br)c3)=NO4)c(NC(=O)c3ccc(Cl)c([N+](=O)[O-])c3)c2)cc1` gave DAGLB inhibitor 3, ARNT-TACC3 inh 0, Neddylation inh 1, HGIII-sPLA2 inh 7, NadD inh 34* and NadD inh conf -3.
For O=C(NCc1ccco1)c1cccc2c1C(=O)c1ccc(/C=C/c3ccccc3)cc1S2(=O)=O the results were DAGLB inhibitor 8, ARNT-TACC3 inh -1, Neddylation inh -12, HGIII-sPLA2 inh 9, NadD inh 48* and NadD inh conf 46*.
For COc1ccccc1S(=O)(=O)N1CC[C@H]2[C@H](CO)Nc3ccc(-c4cccc(C#N)c4)cc3[C@H]21 the results were ARNT-TACC3 inh 7.
For CCC(=O)Nc1nc(N)n(-c2ccccc2)n1 the results were DAGLB inhibitor -2, ARNT-TACC3 inh -13, Neddylation inh 2, HGIII-sPLA2 inh 2 and NadD inh -1.
Cc1cc(NCCCCCCCNc2cc(C)nc3cc([N+](=O)[O-])ccc23)c2ccc([N+](=O)[O-])cc2n1 was read as DAGLB inhibitor 10, ARNT-TACC3 inh -1, Neddylation inh 46*, HGIII-sPLA2 inh 0, NadD inh 66* and NadD inh conf 65*.
C/C=C/c1ccc2c(c1)O[C@@H](CN(C)Cc1ccccn1)[C@@H](C)CN([C@H](C)CO)S2(=O)=O was read as ARNT-TACC3 inh 7.
N=C1S/C(=C\c2cccc3ccccc23)C(=O)N1c1ccc(F)cc1 was read as DAGLB inhibitor -1, ARNT-TACC3 inh -15, Neddylation inh 12, HGIII-sPLA2 inh -16, NadD inh 33* and NadD inh conf 5.
Screening O=c1[nH]c(Cn2nnc(-c3ccccc3)n2)nc2scc(-c3ccccc3)c12 returned DAGLB inhibitor 2, Neddylation inh -38, HGIII-sPLA2 inh -18, NadD inh 30* and NadD inh conf 21.
